Source: PubChem BioAssay AID1159580 (chemical genetic matrix, 2015)
Out of some 5,500 compounds screened, about 2,000 (36%) were called active. Another 18% or so got no clear call; they are omitted. Rule as the data show it: active = normalized growth mostly below about 0.91 (no sharp cut-off); inconclusive = no clear call, values can overlap the other calls; inactive = mostly above about 0.92. Some of the results follow.

Assay: chemical genetic growth profiling, strain panel (AID 1159580);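 also: tested at 20 µM; growth read once vehicle control cultures reached saturation at 30 °C; 1 = growth at the plate median or of vehicle wells; lower values mean less growth of the strain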
Settings: S. cerevisiae deletion strains, growth OD

Measured: normalized growth

NCC#Cc1ccccc1
inactive: locus YAL013W, strain DEP1, active compounds read low 1.04 | locus YAL040C, strain CLN3, active compounds read low 0.989 | locus YCL061C, strain MRC1 (second series), active compounds read low 1.01 | locus YDR150W, strain NUM1, active compounds read low 1.02 | locus YDR363W, strain ESC2, active compounds read low 1.02 | locus YER002W, strain NOP16, active compounds read low 1 | locus YGR229C, strain SMI1, active compounds read low 1.07 | locus YMR263W, strain SAP30, active compounds read low 1 | locus YMR307W, strain GAS1, active compounds read low 1.01 | locus YNL128W, strain TEP1, active compounds read low 1.01 | locus YNL153C, strain GIM3, active compounds read low 1.15 | locus YNL175C, strain NOP13, active compounds read low 1.01 | locus YNL197C, strain WHI3, active compounds read low 1.01 | locus YNL224C, strain SQS1, active compounds read low 1.01 | locus YOR083W, strain WHI5 (second series), active compounds read low 1.01 | locus YPL055C, strain LGE1, active compounds read low 1.04
